Among the data in PubChem BioAssay (NCI) are growth values, retold here.

Test systems include NCI-H23 lung; NCI-H226 lung; NCI-H322M lung; HOP-62 NSCLC; NCI-H460 lung; HOP-92 NSCLC; NCI-H522 lung; A549/ATCC NSCLC; 786-0 renal; COLO 205 colon; DU-145 prostate; K-562 leukemia; MALME-3M melanoma; MDA-MB-231 breast; RXF 393 renal; SF-268 CNS; SF-295 CNS; SF-539 CNS; UACC-257 melanoma; M14 melanoma.
Holding throughout (assay): NCI-60 one-dose screen, 48 h (100 = growth as untreated, 0 = no growth, -100 = all killed)
Common to all, as to settings: 10 µM unless noted

This is part of a sample that, as a whole, favours compounds with a hit. Of some 83,000 tested, about 20% had one in any assay.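 Method: cells in 96-well plates; compound added at one concentration; 48 h incubation; percent growth measured; values under 10 scored active.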 Unmarked numbers belong to inactive results. Calls of active or inactive are those of the source.

Take `c1cc(OCCN2CCCC2)ccc1CNc1ccc2nc(CCC3CCCCC3)[nH]c2c1`: the growth in the experiment on NCI-H23 lung was 81.9%; in the experiment with NCI-H226 lung, 51.3%; in the experiment with NCI-H322M lung it was 78.2%; in the experiment on HOP-62 NSCLC, 57.8%; in the experiment on NCI-H460 lung, 52.6%; with HOP-92 NSCLC, 25.3%. The growth is 63.2% in the experiment with NCI-H522 lung; 50.2% in the experiment on A549/ATCC NSCLC; -60.1% (active) in the experiment on 786-0 renal; -73.9% (active) with COLO 205 colon; 65.2% in the experiment on DU-145 prostate; -11.7% (active) in the experiment with K-562 leukemia. In addition, the growth was -83.7% (active) in the experiment on MALME-3M melanoma; 11.2% in the experiment on MDA-MB-231 breast; 42.2% in the experiment on RXF 393 renal; 58.3% with SF-268 CNS; -30% (active) in the experiment with SF-295 CNS; -72.4% (active) in the experiment with SF-539 CNS. Also, the results for the growth in the experiment with UACC-257 melanoma and with M14 melanoma were -77.8% (active) and -86.9% (active), respectively.

For `Clc1cccc(C2Cc3cnccc3-c3[nH]c4ccncc4c32)c1` (stereo not given), the growth in the experiment with NCI-H23 lung is 35%; with NCI-H226 lung it was 52.1%; in the experiment on NCI-H322M lung it was 73.2%; in the experiment with HOP-62 NSCLC it was 67.3%; in the experiment on NCI-H460 lung it was 19.1%; in the experiment with HOP-92 NSCLC it was 39.1%. Moreover, the growth in the experiment on NCI-H522 lung was 51.9%; in the experiment on A549/ATCC NSCLC it was 42.9%; in the experiment with 786-0 renal, 59.7%; in the experiment on COLO 205 colon, 23.4%; in the experiment on DU-145 prostate, 69.6%; with K-562 leukemia, 23.6%. Moreover, the growth in the experiment with MALME-3M melanoma was 52.2%; with MDA-MB-231 breast it was 44.8%; in the experiment on RXF 393 renal it was 69.1%; in the experiment on SF-268 CNS, 57.7%; with SF-295 CNS it was 28.6%; in the experiment with SF-539 CNS it was 65.5%. The growth is 29.9% in the experiment on UACC-257 melanoma and 58.4% in the experiment on M14 melanoma.

Take `CCN(CC)C(=O)C1=C(C)NC(=O)NC1c1ccc2c(c1)OCO2` (stereo not given): the growth was 103% with NCI-H23 lung; 100% in the experiment on NCI-H226 lung; 109% in the experiment on NCI-H322M lung; 105% in the experiment with HOP-62 NSCLC; 106% in the experiment with NCI-H460 lung; 109% in the experiment on HOP-92 NSCLC. In addition, the growth in the experiment on NCI-H522 lung was 96.6%; with A549/ATCC NSCLC it was 106%; with 786-0 renal, 106%; in the experiment on COLO 205 colon it was 114%; with DU-145 prostate, 113%; with K-562 leukemia, 101%. The growth in the experiment with MALME-3M melanoma is 108%; in the experiment with MDA-MB-231 breast it was 108%; in the experiment with RXF 393 renal it was 102%; with SF-268 CNS, 102%; with SF-295 CNS, 103%; in the experiment on SF-539 CNS, 96.2%. Further, the values for the growth in the experiment on UACC-257 melanoma and in the experiment on M14 melanoma were 103% and 104%, respectively.

For the molecule `O=C(/C=C/C12c3ccccc3C(c3ccccc31)C1C(=O)NC(=O)C12)c1ccco1` (stereo not given), the growth with NCI-H23 lung was 28.7%; with NCI-H226 lung, 81.6%; with NCI-H322M lung, 30.2%; with HOP-62 NSCLC, 17.7%; with NCI-H460 lung, 11%; with HOP-92 NSCLC, 24%. Moreover, the growth with NCI-H522 lung was 17%; in the experiment with A549/ATCC NSCLC, 55.4%; in the experiment with 786-0 renal, 41.1%; in the experiment with COLO 205 colon, 45.8%; with DU-145 prostate it was -0.301% (active); in the experiment on K-562 leukemia it was 12.9%. Moreover, the growth with MALME-3M melanoma was 49.3%; in the experiment with MDA-MB-231 breast, 40.3%; in the experiment on RXF 393 renal it was 1.72% (active); with SF-268 CNS, 28.7%; in the experiment with SF-295 CNS, 41.9%; with SF-539 CNS it was 30.8%. For the same molecule, the growth in the experiment with UACC-257 melanoma was 44.9%; with M14 melanoma, 46.6%.

Turning to `CCOC(=O)C1=C(CCl)N(C)C(=O)NC1c1ccc2c(c1)OCO2` (stereo not given), the growth in the experiment on NCI-H23 lung was 70.7%; with NCI-H226 lung, 77%; in the experiment on NCI-H322M lung, 85%; in the experiment on HOP-62 NSCLC, 74.7%; in the experiment with NCI-H460 lung it was 72.1%; in the experiment with HOP-92 NSCLC it was 53.9%. Besides, the growth in the experiment with NCI-H522 lung was 32.7%; in the experiment with A549/ATCC NSCLC it was 87.5%; in the experiment on 786-0 renal, 53.9%; in the experiment on COLO 205 colon it was 69.1%; in the experiment on DU-145 prostate it was 33.4%; in the experiment on K-562 leukemia, 16.7%. Further, the growth in the experiment on MALME-3M melanoma is 65%; in the experiment with MDA-MB-231 breast, 65.3%; in the experiment on RXF 393 renal, 41.3%; in the experiment with SF-268 CNS, 91.6%; in the experiment with SF-295 CNS, 95.1%; in the experiment with SF-539 CNS it was 32.5%. For the same molecule, the results for the growth in the experiment with UACC-257 melanoma and in the experiment with M14 melanoma were 59.5% and 42.1%, respectively.

Regarding `ClC(Cl)c1nc(-c2ccccc2)n2nc(-c3ccccc3)cc2n1`, the growth is -17.6% (active) in the experiment on NCI-H23 lung; 86.9% in the experiment on NCI-H226 lung; -41.7% (active) in the experiment with NCI-H322M lung; -3.61% (active) with HOP-62 NSCLC; -58.2% (active) with NCI-H460 lung; 3.98% (active) with HOP-92 NSCLC. Besides, the growth in the experiment on NCI-H522 lung is 29.9%; in the experiment on A549/ATCC NSCLC, -16.2% (active); in the experiment on 786-0 renal, 42.9%; in the experiment with COLO 205 colon it was -40.3% (active); with DU-145 prostate it was -12% (active); in the experiment on K-562 leukemia it was 31.2%. For the same molecule, the growth with MALME-3M melanoma was 55.9%; with MDA-MB-231 breast, 2.2% (active); in the experiment with RXF 393 renal it was -68% (active); in the experiment with SF-268 CNS, 11.9%; in the experiment with SF-295 CNS, -13.1% (active); in the experiment with SF-539 CNS, 0.564% (active). Further, the growth was 33.9% with UACC-257 melanoma and 32.3% in the experiment on M14 melanoma.

With `Cc1[nH]n(-c2cccc(Cl)c2)c(=O)c1/C=C1\C=c2ccccc2=CC1=O`, the growth in the experiment on NCI-H23 lung was -1.95% (active); with NCI-H226 lung, 1.04% (active); in the experiment on NCI-H322M lung it was 84.1%; in the experiment on HOP-62 NSCLC it was -57.9% (active); in the experiment with NCI-H460 lung it was 79%; with HOP-92 NSCLC it was -2.07% (active). Also, the growth in the experiment on NCI-H522 lung was -11.3% (active); in the experiment on A549/ATCC NSCLC, 60.4%; with 786-0 renal, -46.8% (active); in the experiment on COLO 205 colon, -83.5% (active); with DU-145 prostate, 35.4%; with K-562 leukemia it was 99.1%. Moreover, the growth in the experiment with MALME-3M melanoma is 59%; with MDA-MB-231 breast, 4.08% (active); with RXF 393 renal, -76.9% (active); with SF-268 CNS, 47.2%; in the experiment on SF-295 CNS it was 25.6%; in the experiment on SF-539 CNS, 72.3%. Besides, the growth was 80% with UACC-257 melanoma and 18.2% with M14 melanoma.

`COc1ccc(/C=C(/C(=O)N2CCNCC2)c2cc(OC)c(OC)c(OC)c2)cc1O`: the growth is 49.9% in the experiment with NCI-H23 lung; 88.7% in the experiment on NCI-H226 lung; 50% with NCI-H322M lung; 56.4% with HOP-62 NSCLC; 37.6% in the experiment on NCI-H460 lung; 48.7% in the experiment with HOP-92 NSCLC. Besides, the growth in the experiment on NCI-H522 lung is 0.313% (active); in the experiment on A549/ATCC NSCLC, 41.6%; in the experiment on 786-0 renal, 95.5%; with COLO 205 colon, 25.9%; in the experiment on DU-145 prostate it was 27%; in the experiment with K-562 leukemia, 22%. Moreover, the growth is 46.6% in the experiment on MALME-3M melanoma; 58.2% in the experiment on MDA-MB-231 breast; 7.47% (active) in the experiment with RXF 393 renal; 49.5% with SF-268 CNS; 66.3% in the experiment on SF-295 CNS; 6.82% (active) in the experiment with SF-539 CNS. The results for the growth in the experiment on UACC-257 melanoma and with M14 melanoma were 27% and 38%, respectively.
